Measurements as given in PubChem BioAssay AID1224817 (Yan Lab, Georgia Cancer Center, Augusta University, 2016).
“And” between values parts separate entries of the source, which are not always exact repeats. Equal values may be shown once. The campaign covered roughly 2,000 compounds. About 25 (1%) were called active.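 How the source made its calls: active means log2 luciferase ratio at or below -0.5849, meaning signal at two thirds of solvent-only control or lower; inactive means the rest.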 The full list was thinned out, with actives kept by preference.

Assay: eIF4E expression suppression, luciferase knock-in reporter – cell-based, HT1080, primary screen (AID 1224817);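 further: luciferase reports endogenous eIF4E expression since it is co-expressed from the native EIF4E locus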
Settings: HT1080 EIF4E-luc2 knock-in reporter, 16 h, at 2.5 µM, stronger effect = lower value

SMILES	log2 luciferase activity ratio
COC1C(O)C(C)OC(OC2C(Oc3cccc4c(O)c5c(=O)oc6ccc(C)c7c(=O)oc(c34)c5c67)OC(C)C(O)C2O)C1O (stereo not given)	-0.702 (active) and -0.391 (inactive)
Cc1c2ccncc2c(C)c2c1[nH]c1ccccc12	-1.19 (active)
CC1=C2C(=O)[C@H]3[C@@H](CC=C4C[C@@H](O)CC[C@@]43C)[C@@H]2CC[C@]12O[C@@H]1C[C@H](C)CN[C@H]1[C@H]2C	0.0474 (inactive)
COc1cc(CCN)c(OC)c(OC)c1	-0.289 (inactive)
O=C(c1ccccc1)C1C(c2ccccc2[N+](=O)[O-])N1C1CCCCC1 (stereo not given)	-0.136 (inactive)
c1ccc(CCN2CCCCCC2)nc1	0.334 (inactive)
CC1=CC23C(COC(=O)C24CO4)C(C(=O)O)=CC3C1C (stereo not given)	-0.125 (inactive)
CC(=O)c1c(O)c(C)c(O)c(Cc2c(O)c3c(c(C(=O)/C=C/c4ccccc4)c2O)OC(C)(C)C=C3)c1O	-1.16 (active)
COC(=O)C1=COC(C)C2CN3CCC4(C(=O)Nc5ccccc54)C3CC12 (stereo not given)	0.122 (inactive)
CCCCCC(O)C1C(=O)OC(C)C(O)/C=C/C=C/C=C/C=C/C=C(\C)C(O)C(O)C(O)CC(O)CC(O)CC(O)CC(O)CC1O (stereo not given)	-0.286 (inactive)
CC1CCC2(O)C3(C)CC4(O)OC2(C1O)C1(O)C3(O)C(OC(=O)c2ccc[nH]2)C(O)(C(C)C)C41C (stereo not given)	-0.662 (active) and 0.224 (inactive)
CC(Cc1ccc(Cl)cc1Cl)NO (stereo not given)	0.563 (inactive)
CC(=O)O[C@@H]1[C@@H](O)C2=C3[C@]4(C)[C@@H]1C(C)(C)C(=O)C[C@@H]4[C@]3(O)[C@H](OC(C)=O)[C@@]1(C[C@@H]1C)C2=O	-0.11 (inactive)
CC(=N\O)/C(C)=N/O.CC(=N\O)/C(C)=N/O.CC(=N\O)/C(C)=N/O.CC(=N\O)/C(C)=N/O.[Cu].[Cu]	0.204 (inactive)
O=C(Nc1ccc([As](=O)(O)O)cc1)Nc1cccc(Cl)c1Cl	0.175 (inactive)
COc1cc2c(cc1OC)C13CCN4C=C5CCOC6CC(=O)N2C1C6C5CC43 (stereo not given)	0.124 (inactive) and 0.181 (inactive)
C[C@]12CC[C@H]3[C@@H](CCC4=CC(=O)CC[C@@H]43)[C@@H]1CC[C@@H]2OC1(O)C(=O)c2ccccc2C1=O	-0.175 (inactive)
NC(CSC1c2ccccc2-c2ccccc21)C(=O)O (stereo not given)	-0.0184 (inactive)
CC[C@](O)(C(=O)O)c1cc2n(c(=O)c1CO)Cc1cc3ccccc3nc1-2	-0.308 (inactive)
Oc1c(Cl)c(Cl)c(Cl)c(Cl)c1Cl	0.387 (inactive)
